Unmarked numbers belong to inactive results. Activity calls are given as the source filed them. Rule as the data show it, unless noted: active = inhibition above about 36%; inactive = the rest.

The subject of assay [1] is transactivating tegument protein VP16 (Human herpesvirus 1). Briefly: compounds suppressing VP16-driven luciferase signal – cell-based, luminescence, single concentration, counter-screen for SRC2 inhibitor project (AID 652007). The settings on record: cell-based VP16 transactivation luciferase reporter, at 8.9 µM, stronger effect = higher value.
Assay [2] concerns the target Nuclear receptor coactivator 2 (Homo sapiens) (UniProt Q15596). Briefly: inhibition of GAL4-SRC2 driven luciferase expression – cell-based, luminescence, HEK293, triplicate, confirmation (AID 652008;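 active = mean inhibition above 46.5%, the solvent-only control mean plus 3 SD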;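 also: 0% = DMSO-treated cells and 100% = Gossypol at 36 µM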). The settings on record: HEK293 GAL4-SRC2 luciferase reporter, at 8.9 µM, stronger effect = higher value. (In general: In a reporter assay the amount or activity of a reporter protein is the signal.)

Sequence of Nuclear receptor coactivator 2 (Homo sapiens) (Q15596 whole entry, looked up, the tested form may be a part): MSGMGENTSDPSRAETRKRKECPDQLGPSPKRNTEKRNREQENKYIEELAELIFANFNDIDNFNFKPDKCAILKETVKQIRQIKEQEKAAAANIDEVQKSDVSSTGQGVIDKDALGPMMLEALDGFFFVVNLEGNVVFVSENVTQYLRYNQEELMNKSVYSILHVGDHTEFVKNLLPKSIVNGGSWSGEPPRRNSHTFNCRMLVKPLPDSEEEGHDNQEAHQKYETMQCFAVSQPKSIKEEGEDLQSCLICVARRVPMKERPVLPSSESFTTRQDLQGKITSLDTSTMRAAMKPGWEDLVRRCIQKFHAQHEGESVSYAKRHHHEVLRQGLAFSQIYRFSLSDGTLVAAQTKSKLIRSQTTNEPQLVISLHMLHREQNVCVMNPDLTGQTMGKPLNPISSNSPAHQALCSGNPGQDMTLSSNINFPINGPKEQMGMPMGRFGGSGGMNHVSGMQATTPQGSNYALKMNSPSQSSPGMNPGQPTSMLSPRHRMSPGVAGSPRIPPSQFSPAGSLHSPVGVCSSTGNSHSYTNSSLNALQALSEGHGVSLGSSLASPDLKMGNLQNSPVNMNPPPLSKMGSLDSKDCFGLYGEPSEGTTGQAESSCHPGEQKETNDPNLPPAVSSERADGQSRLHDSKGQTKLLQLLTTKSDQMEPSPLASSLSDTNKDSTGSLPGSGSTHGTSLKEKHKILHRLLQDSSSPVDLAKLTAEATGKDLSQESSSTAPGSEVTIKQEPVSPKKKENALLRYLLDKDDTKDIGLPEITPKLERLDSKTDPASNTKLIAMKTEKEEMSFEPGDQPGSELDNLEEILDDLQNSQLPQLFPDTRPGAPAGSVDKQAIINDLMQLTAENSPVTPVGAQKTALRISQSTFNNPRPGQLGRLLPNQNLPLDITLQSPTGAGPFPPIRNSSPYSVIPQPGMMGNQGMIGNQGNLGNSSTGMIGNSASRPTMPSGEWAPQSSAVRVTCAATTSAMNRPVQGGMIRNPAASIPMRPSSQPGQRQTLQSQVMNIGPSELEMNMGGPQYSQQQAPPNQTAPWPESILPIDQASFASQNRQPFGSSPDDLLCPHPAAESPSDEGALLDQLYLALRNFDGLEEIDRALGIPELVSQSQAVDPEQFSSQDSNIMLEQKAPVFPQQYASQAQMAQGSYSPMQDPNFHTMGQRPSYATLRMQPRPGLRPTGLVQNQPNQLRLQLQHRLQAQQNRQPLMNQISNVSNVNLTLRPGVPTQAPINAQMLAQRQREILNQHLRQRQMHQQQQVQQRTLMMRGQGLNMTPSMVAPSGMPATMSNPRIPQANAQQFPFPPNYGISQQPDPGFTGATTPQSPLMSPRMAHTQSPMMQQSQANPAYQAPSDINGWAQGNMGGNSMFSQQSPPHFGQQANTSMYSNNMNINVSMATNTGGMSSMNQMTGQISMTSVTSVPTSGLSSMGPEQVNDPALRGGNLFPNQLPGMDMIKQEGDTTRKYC

For orientation: inhibition means the drop in the measured response relative to a control, in per cent. In the case of `C=CCN(CC#CCN(C)C(=O)c1cccn1C(=O)OC(C)(C)C)Cc1ccc(OC)cc1OC`, the inhibition in assay [1] is -6.71%; in assay [2], -1.62%.

With `Cc1ccc(NCc2nnc(SCC(=O)c3ccccc3)n2Cc2ccco2)c(C)c1`, the values for the inhibition in assay [1] and in assay [2] were -11.6% and -16.7%, respectively.

As for `CC1CCC(C(C)C)C(OCC(O)CN2CCCC(C)C2)C1` (configuration not stated), the inhibition in assay [1] was -4.71%; in assay [2], -16.1%.

Regarding `O=C(N/N=C/c1ccc([N+](=O)[O-])o1)c1cc2ccccc2o1`, the inhibition in assay [1] was 21.6%; in assay [2], 56.4% (active).

Take `O=C1C(N2CCOCC2)=C(n2nnc3ccccc32)C(=O)c2ccccc21`: the results for the inhibition in assay [1] and in assay [2] were 43.9% (active) and 34.6%, respectively.

On to `CCC(=O)Nc1ccc(NCc2ccc(-c3ccccc3)cc2)cc1`, for which the inhibition in assay [1] is 20.7%; in assay [2], 17.8%.

On to `CC1=CC(C)(C)Nc2ccc(OC(=O)C(C)N3C(=O)c4ccccc4C3=O)cc21` (configuration not stated), for which the inhibition in assay [1] was -33.8%; in assay [2], 20.7%.

Regarding `COc1ccc(OC)c(CC(=O)Nc2ccc3c(c2)c(=O)n(C)n3Cc2cccc(C(F)(F)F)c2)c1`, the inhibition in assay [1] is -5.16%; in assay [2], -6.44%.

Take `COc1ccc(CN2C[C@H](COCc3ccccc3)Oc3cccc(N4CCCC4)c3S2(=O)=O)cc1`: the inhibition in assay [1] was -11%; in assay [2], -6.23%.

`CCOc1ccc(-n2cc(C(=O)NCc3ccco3)c3cc(OC)c(OC)cc3c2=O)cc1`: the inhibition was 2.87% in assay [1] and -7.4% in assay [2].

`COc1cccc(NC(=O)Nc2nnc(N3C(C)CCCC3C)s2)c1` (configuration not stated): the inhibition in assay [1] is -51.2%; in assay [2], -7.93%.
